Calls of active or inactive are those of the source.
Experiments:
[1] = target: Albumin (Bos taurus) (UniProt P02769); test: bovine serum albumin binders on microarray, profiling panel, artefact control for SMM control protein annotation, biochemical, small-molecule microarray, Alexa647 label, 635/667 nm fluorescence (AID 1118); settings: BSA-A647 binding, fluorescence 635 nm, higher = more signal;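 further: score merges 667 nm emission intensity and signal-to-noise per printed compound spot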
[2] = small-molecule microarray binders of probe aXIP, primary screen, biochemical, NeuroSMM set, 635/667 nm fluorescence (AID 1119); settings: higher = more signal, called active from +8 up or from −8 down;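 further: probe is the protein aXip251-270 applied at 1 µg/mL to compound-printed slides; binding of probe to printed compounds measured as 667 nm fluorescence plus signal to noise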
[3] = small-molecule binders of probe aNOTCH3, primary screen, biochemical, small-molecule microarray, 635/667 nm fluorescence (AID 1120); settings: higher = more signal;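 further: probe is a biotin-tagged antibody raised against NOTCH3 rather than NOTCH3 protein; score merges spot fluorescence near 667 nm with spot signal to noise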
[4] = small-molecule binders of probe aNOTCH2, primary screen, biochemical, small-molecule microarray, 635/667 nm fluorescence (AID 1121); settings: higher = more signal;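 further: score merges feature fluorescence read at 667 nm with its signal to noise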
[5] = target: Carbonic anhydrase 2 (Homo sapiens) (UniProt P00918); test: CAII small-molecule binders, profiling panel, biochemical, small-molecule microarray, Alexa647-labelled CAII (AID 1122); settings: CAII-A647 binding fluorescence, higher = more signal
[6] = COS7 lysate on small-molecule microarray, probe aHis, 635 nm (AID 1123); settings: COS7 cell lysate, fluorescence, higher = more signal;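 further: z-score combines 667nm fluorescence intensity with signal-to-noise per printed compound spot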
[7] = compound binding in COS7 lysate, probe aLAP1, primary screen, cell lysate, small-molecule microarray (AID 1124); settings: probe aLAP1, fluorescence, higher = more signal;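 further: lysate comes from COS7 cells expressing LAP1 and is applied at 0.3 µg/mL; score merges spot fluorescence near 667 nm with signal-to-noise over triplicate slides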
[8] = tested on: Sam68 (KHDRBS1); test: Sam68 small-molecule binders, primary screen, biochemical, small-molecule microarray, 635 nm fluorescence (AID 1125); settings: small-molecule microarray binding, higher = more signal;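 further: score merges 667 nm channel intensity with signal to noise over triplicate slides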
[9] = tested on: Chordin-like protein 2 (CHRDL2); test: CHRDL2 small-molecule binders, primary screen, biochemical, small-molecule microarray, 635 nm fluorescence (AID 1126); settings: small-molecule microarray binding, fluorescence 635 nm; higher = more signal;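 further: printed compound slides probed with Chrdl2 protein at 4 µg/mL for 1 h at 4 C; score merges 667 nm emission intensity with signal to noise over three replicate slides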
[10] = target: Concanavalin-A (Canavalia ensiformis) (UniProt P02866); test: ConA small-molecule binders, primary screen, artefact control for SMM control protein annotation, biochemical, small-molecule microarray, Alexa647 label, 635 nm (AID 1127); settings: ConA-A647 binding fluorescence, higher = more signal;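 further: z combines 667 nm emission intensity with signal-to-noise across three replicate slides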
[11] = anti-His antibody binders, primary screen, artefact control for SMM control protein annotation, biochemical, small-molecule microarray, 635 nm fluorescence (AID 1128); settings: anti-His Alexa647 antibody binding, higher = more signal;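 further: score merges feature fluorescence with signal-to-noise for each printed compound spot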
[12] = tested on: Human papillomavirus type 1a E7 protein (residues 1-88); test: HPV1a E7 small-molecule binders, primary screen, biochemical, small-molecule microarray, residues 1-88, 635 nm (AID 1129); settings: small-molecule microarray binding, fluorescence 635 nm; higher = more signal
[13] = target: Focal adhesion kinase 1 (Homo sapiens) (UniProt Q05397); test: small-molecule microarray binders of FAK, primary screen, biochemical, 635/667 nm fluorescence, BSA, DTT (AID 1130); settings: PTK2 binding, 635 nm fluorescence, higher = more signal;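 further: composite of spot emission at 667 nm and signal to noise over triplicate slides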
[14] = tested on: Fibrinogen (Alexa647-labelled); test: fibrinogen binders on compound microarrays, profiling panel, artefact control for SMM control-protein annotation, biochemical, small-molecule microarray, 635/667 nm fluorescence (AID 1131); settings: fibrinogen-A647 binding fluorescence, higher = more signal;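 further: z-score merges 667 nm fluorescence with per-spot signal-to-noise over triplicate slides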
[15] = target: Follistatin (Homo sapiens) (UniProt P19883); test: follistatin binders on small-molecule microarrays, primary screen, biochemical, small-molecule microarray, 635/667 nm fluorescence (AID 1132); settings: FST binding, 635 nm fluorescence, higher = more signal
[16] = target: Fibroblast growth factor 2 (Homo sapiens) (UniProt P09038); test: FGF2 binders on small-molecule microarrays, primary screen, biochemical, small-molecule microarray, 635/667 nm fluorescence (AID 1133); settings: small-molecule microarray binding, FGF2, fluorescence 635/667; higher = more signal
[17] = mitochondrial membrane potential change in A549 cells, profiling panel, cell-based, JC-1 fluorescence, basal, 24 h, 100 nL (AID 1138); settings: higher = more signal;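 further: A549 lung adenocarcinoma cells under basal conditions with no added stimulus; test concentration not given here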
[18] = tested on: Lefty1; test: Lefty1 binders on small-molecule microarrays, primary screen, biochemical, small-molecule microarray, 635/667 nm fluorescence (AID 1139); settings: small-molecule microarray binding, fluorescence 635/667; higher = more signal
[19] = tested on: wheat germ agglutinin (Triticum aestivum), Alexa647-labelled; test: wheat germ agglutinin binders on compound microarrays, profiling panel, artefact control for SMM control-protein annotation, biochemical, small-molecule microarray, 635/667 nm fluorescence (AID 1140); settings: WGA-A647 binding, 635 nm fluorescence, higher = more signal;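 further: score merges 667 nm feature emission with signal to noise over triplicate slides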
[20] = target: Luciferin 4-monooxygenase (Photinus pyralis) (UniProt P08659); test: firefly luciferase enzyme inhibitors, primary screen, biochemical, luminescence, purified enzyme, 2006 set (AID 1141); settings: SteadyGlo luminescence, 30 min, higher = more signal, called active from +8 up or from −8 down;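 further: cell-free assay with purified firefly luciferase at 100 ng per well in PBS; test concentration not given here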
Luciferin 4-monooxygenase (Photinus pyralis), sequence (P08659 whole entry, looked up): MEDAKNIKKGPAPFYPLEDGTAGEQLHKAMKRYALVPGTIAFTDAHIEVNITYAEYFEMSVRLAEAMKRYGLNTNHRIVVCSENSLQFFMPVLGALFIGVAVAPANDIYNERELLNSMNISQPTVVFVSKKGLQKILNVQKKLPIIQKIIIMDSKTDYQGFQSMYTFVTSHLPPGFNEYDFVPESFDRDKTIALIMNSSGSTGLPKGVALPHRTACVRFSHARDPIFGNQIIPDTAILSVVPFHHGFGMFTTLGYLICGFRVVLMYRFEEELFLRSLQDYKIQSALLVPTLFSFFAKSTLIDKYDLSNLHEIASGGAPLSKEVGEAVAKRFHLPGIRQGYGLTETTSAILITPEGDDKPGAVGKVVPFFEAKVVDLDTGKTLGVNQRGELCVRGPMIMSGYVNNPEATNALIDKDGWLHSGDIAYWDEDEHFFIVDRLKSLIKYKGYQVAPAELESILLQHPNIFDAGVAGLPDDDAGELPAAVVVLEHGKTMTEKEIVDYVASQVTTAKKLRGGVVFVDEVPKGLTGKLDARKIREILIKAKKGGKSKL

Focal adhesion kinase 1 (Homo sapiens), sequence (Q05397 whole entry, looked up): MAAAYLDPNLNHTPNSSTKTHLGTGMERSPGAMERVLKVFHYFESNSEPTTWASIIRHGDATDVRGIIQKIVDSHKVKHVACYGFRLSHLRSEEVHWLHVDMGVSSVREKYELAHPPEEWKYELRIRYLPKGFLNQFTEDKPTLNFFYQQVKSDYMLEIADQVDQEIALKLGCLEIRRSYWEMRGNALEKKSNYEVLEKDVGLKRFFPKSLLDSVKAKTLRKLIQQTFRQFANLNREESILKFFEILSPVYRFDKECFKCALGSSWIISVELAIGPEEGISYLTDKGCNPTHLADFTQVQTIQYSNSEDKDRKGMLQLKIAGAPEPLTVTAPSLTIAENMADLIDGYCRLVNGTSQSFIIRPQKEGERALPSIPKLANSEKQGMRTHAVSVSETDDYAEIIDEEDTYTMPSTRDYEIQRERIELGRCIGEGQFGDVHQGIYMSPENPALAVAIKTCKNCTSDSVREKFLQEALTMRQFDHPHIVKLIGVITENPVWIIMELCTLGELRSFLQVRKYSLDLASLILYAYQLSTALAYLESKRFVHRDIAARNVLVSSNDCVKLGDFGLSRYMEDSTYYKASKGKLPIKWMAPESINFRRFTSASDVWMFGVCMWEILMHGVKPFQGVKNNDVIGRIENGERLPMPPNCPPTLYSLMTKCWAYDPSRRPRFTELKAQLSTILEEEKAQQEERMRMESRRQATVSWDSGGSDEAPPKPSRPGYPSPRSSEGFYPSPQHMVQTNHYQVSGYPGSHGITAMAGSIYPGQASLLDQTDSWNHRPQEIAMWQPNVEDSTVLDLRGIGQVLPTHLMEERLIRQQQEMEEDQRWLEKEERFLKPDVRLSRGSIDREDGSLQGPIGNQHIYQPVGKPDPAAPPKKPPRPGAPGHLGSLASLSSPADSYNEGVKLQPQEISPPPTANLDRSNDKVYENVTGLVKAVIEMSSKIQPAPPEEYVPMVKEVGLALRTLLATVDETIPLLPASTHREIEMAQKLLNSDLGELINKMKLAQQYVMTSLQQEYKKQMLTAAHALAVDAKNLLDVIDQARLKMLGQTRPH
Follistatin (Homo sapiens), sequence (P19883 whole entry, looked up): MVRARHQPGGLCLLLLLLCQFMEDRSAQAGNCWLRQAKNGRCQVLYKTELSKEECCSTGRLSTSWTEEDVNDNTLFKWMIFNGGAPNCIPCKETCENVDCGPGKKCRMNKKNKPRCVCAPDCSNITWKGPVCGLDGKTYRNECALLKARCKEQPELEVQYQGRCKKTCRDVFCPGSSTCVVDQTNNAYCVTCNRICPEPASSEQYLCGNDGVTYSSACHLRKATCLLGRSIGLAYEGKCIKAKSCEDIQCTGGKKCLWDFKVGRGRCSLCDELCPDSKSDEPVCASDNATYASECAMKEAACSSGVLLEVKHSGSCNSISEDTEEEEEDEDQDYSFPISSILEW
Concanavalin-A (Canavalia ensiformis), sequence (P02866 whole entry, looked up): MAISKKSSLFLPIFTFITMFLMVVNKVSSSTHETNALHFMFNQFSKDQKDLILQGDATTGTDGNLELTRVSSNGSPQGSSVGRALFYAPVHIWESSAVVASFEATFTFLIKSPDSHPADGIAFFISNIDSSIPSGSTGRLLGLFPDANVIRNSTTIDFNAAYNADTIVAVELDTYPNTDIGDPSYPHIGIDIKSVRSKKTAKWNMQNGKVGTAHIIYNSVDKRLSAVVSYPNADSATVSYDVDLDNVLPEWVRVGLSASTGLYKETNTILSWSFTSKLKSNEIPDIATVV
Albumin (Bos taurus), sequence (P02769 whole entry, looked up): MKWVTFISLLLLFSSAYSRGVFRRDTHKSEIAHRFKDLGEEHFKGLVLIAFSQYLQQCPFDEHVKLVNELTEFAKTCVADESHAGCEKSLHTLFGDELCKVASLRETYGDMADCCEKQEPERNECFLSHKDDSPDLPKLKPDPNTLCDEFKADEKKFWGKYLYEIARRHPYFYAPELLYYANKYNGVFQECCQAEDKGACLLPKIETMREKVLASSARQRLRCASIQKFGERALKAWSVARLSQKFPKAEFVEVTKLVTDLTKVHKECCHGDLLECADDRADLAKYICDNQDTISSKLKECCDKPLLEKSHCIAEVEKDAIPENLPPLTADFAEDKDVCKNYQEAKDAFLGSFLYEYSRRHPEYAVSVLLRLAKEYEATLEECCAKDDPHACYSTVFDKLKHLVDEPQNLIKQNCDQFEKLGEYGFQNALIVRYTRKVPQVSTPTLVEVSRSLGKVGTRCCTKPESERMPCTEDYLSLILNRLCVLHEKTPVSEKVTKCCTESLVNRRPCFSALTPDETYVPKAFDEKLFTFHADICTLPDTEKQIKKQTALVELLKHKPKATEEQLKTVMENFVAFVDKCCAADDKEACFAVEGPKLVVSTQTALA
Fibroblast growth factor 2 (Homo sapiens), sequence (P09038 whole entry, looked up): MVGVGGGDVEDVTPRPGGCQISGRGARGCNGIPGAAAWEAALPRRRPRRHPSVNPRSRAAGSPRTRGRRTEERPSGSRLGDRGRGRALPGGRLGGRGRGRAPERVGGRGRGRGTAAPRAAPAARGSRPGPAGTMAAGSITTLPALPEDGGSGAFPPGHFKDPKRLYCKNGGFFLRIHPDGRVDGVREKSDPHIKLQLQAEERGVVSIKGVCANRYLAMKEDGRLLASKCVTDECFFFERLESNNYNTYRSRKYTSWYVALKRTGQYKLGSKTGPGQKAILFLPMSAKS

Row | Structure (SMILES) | composite z-score [1] | composite Z-score [2] | composite z-score [3] | composite z-score [4] | composite z-score [5] | composite z-score [6] | composite z-score [7] | composite z-score [8] | composite z-score [9] | composite z-score [10] | composite z-score [11] | composite z-score [12] | composite z-score [13] | composite z-score [14] | composite z-score [15] | composite z-score [16] | z-score [17] | composite z-score [18] | composite z-score [19] | z-score [20]
1 | CC1(C)C2C=C(C(O)C3C=CC4C(=O)NC(=O)C4N3Nc3ccc(Cl)cc3Cl)C[C@@H]1C2 (stereo not given in full) | 0.818 | 0.392 (inactive) | 0.323 | 0.155 | 0.423 | 1.24 | 0.906 | 0.337 | 0.061 | 0.899 | 1.26 | 0.87 | -0.167 | 0.606 | 1.02 | -0.169 | -1.44 | 0.317 | 0.698 | 0.155 (inactive)
2 | O=C1[C@@]23C=C(Br)[C@H](C[C@@H]2CCOC3)[C@@]12CO2 | -0.169 | -0.775 (inactive) | 0.146 | -0.162 | -0.0433 | -0.128 | 0.522 | 0.166 | 0.518 | 0.311 | 0.477 | 0.235 | -0.176 | 0.332 | 0.327 | 0.469 | 1.23 | 0.406 | 0.128 | -0.54 (inactive)
3 | COCCCNC(=O)[C@]1(CCC(=O)OC(C)(C)C)N=C(c2ccc(OCCCO)cc2)O[C@@H]1c1ccccc1CN=[N+]=[N-] | 0.839 | 0.0707 (inactive) | 0.395 | -0.0411 | 0.78 | 2.03 | 1.8 | 1.3 | 0.0091 | 1.12 | 1.3 | 1.26 | 0.383 | 0.197 | 1.28 | 1.09 | -0.627 | 0.19 | 1.13 | -1.11 (inactive)
4 | [N-]=[N+]=NCc1ccccc1C[C@]1(C(N)=O)COC(c2ccc(OCCCO)cc2)=N1 | 0.624 | 0.155 (inactive) | 0.0225 | 0.106 | 0.656 | 2.24 | 1.29 | 0.48 | -0.846 | 0.556 | 0.0064 | 0.3 | -0.0367 | 0.389 | 1.24 | 0.261 | 0.564 | 0.299 | 0.821 | -2.06 (inactive)
5 | Cc1ccc(S[C@]2(C(=O)NCCCN(C)C)CC(=O)N(Cc3ccccc3C(F)(F)F)[C@@H]2c2ccc(CO)cc2)cc1 | 0.54 | -0.676 (inactive) | -0.0639 | -0.0013 | 0.211 | 0.0645 | -0.41 | 0.0809 | -0.327 | -1.48 | -1.09 | -0.935 | -0.157 | 0.109 | -0.85 | -0.45 | 0.566 | -0.853 | 0.427 | -0.903 (inactive)
6 | CCc1cccc(NC(=O)O[C@H]2[C@H](OC(=O)Nc3ccccc3-c3ccccc3)[C@@H](OC(=O)Nc3ccccc3-c3ccccc3)[C@@H](OC)O[C@@H]2CO)c1 | 0.81 | 0.237 (inactive) | 0.13 | -0.0238 | 0.704 | 2.8 | 0.219 | 1.3 | -0.229 | 1.07 | 2.04 | 1.31 | 0.69 | 1.02 | 1.02 | 0.179 | -1.12 | 0.345 | 1.08 | 0.532 (inactive)
7 | C=C[C@H](CO)NS(=O)(=O)c1ccc(Br)cc1 | 0.158 | 0.058 (inactive) | 0.234 | -0.127 | -0.0876 | 1 | 0.117 | 0.562 | 0.704 | 0.549 | 0.461 | 0.446 | 0.179 | 0.28 | 1.06 | 0.464 | 1.19 | 0.28 | 0.279 | -0.877 (inactive)
8 | NC(=O)[C@@H]1[C@H]2C(=O)O[C@H](c3ccccc3)[C@H](c3ccccc3)N2[C@H](c2ccc(O)cc2)[C@@]12C(=O)Nc1ccccc12 | 0.257 | -0.622 (inactive) | -0.288 | -0.155 | 0.75 | 2.37 | 0.691 | 0.203 | -1.73 | -0.161 | -0.393 | -0.507 | 0.119 | -0.538 | -0.5 | -1.17 | -1.11 | -0.827 | 0.156 | -0.366 (inactive)
9 | Cc1nc2cc(Br)ccc2c(=O)o1 | 0.367 | 0.239 (inactive) | -0.013 | -0.124 | 0.633 | 0.495 | 0.108 | 0.384 | 0.126 | 0.724 | 0.302 | 0.628 | 0.201 | 0.0814 | 0.657 | -0.0519 | 0.0359 | 0.328 | 0.536 | 1.16 (inactive)
10 | C[N+](C)(C)CCCC[C@@H]1NC(=O)[C@H]2C[C@@H](C(=O)NCCCCCCNC(=O)CS)[C@@H](c3cccc(OCCO)c3)N2C1=O | 0.492 | 3.4 (inactive) | -0.246 | -0.146 | 0.881 | 1.8 | 0.864 | -0.365 | -1.44 | -0.338 | 1.03 | -0.945 | 0.434 | -1.56 | 0.897 | 0.885 | -0.32 | -1.36 | 0.396 | -0.252 (inactive)
11 | O=C(c1ccccc1)N1C(=O)[C@]2(COC(c3ccc(OCCCO)cc3)=N2)Cc2ccccc21 | 0.368 | 3.03 (inactive) | 0.201 | -0.0249 | 0.566 | 3.17 | 0.771 | 1.29 | 0.674 | 1.16 | 3.28 | 1.2 | 0.628 | 0.988 | 1.4 | 1.1 | -0.345 | 0.443 | 1.12 | -1.19 (inactive)
